This is an account of results in the supplement of paper PMC6555819.

In this experiment the test system is VDR:RXRa (NR concentration 270 nM, RXRa partner concentration 90 nM). The experiment in a line: PBM binding z-score (relative to random genomic background probes); higher = stronger binding; sequences stand for … in GC…GCGATTGACAGCGTAGAATGAAGG
As for the experimental part: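 Protein-binding microarray (Agilent 4x180K custom design, double-stranded 60-nt probes: 5' GC cap, 34-nt variable region, 24-nt constant primer region; full probe sequence given). Purified or IVT nuclear receptor:RXRα heterodimers (3:1 NR:RXRα, mostly 270:90 nM) or homodimers were incubated for 1 h in PBS with 2% milk and no ligand, then detected with Alexa488 antibodies. Fluorescence from o1-orientation probes (~5 replicates averaged) was converted to z-scores against 500 random hg19 background probes. Variable regions are seed direct-repeat (DR0–DR5) sites, all their single-nucleotide variants and half-site ablations.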
ATCGAAAGGGCGTGAGGTGAGTATACAGAAAGGC registered a PBM binding z-score of 0.49.

Consider CGACCTAGGTCAAAGGACAGTGAAAGGCGACGTA, for which the PBM binding z-score came to 2.05.

For TTACAAAGGTGAGCTGAGGTCGTTGATCCAACTC, the PBM binding z-score amounted to 5.58.

TCGAGTAGGTTACGGGGGCATTGAGGGATGAAGA gave a PBM binding z-score of 3.66.

Regarding ACTCGGAGGGCAAAGGTCAGAGCTACGCCAGTGA, the PBM binding z-score was determined as 4.32.

ATATGTAGGTTCGGGTCATTCAGAAAGTAGGGAA returned a PBM binding z-score of 3.72.

ATATGTAGGTTAGGGTCATTCACAAAGTAGGGAA came in with a PBM binding z-score of 4.61.

In turn, CAAAATAGGTCAAGGTCAAAGTCGGTTTGTGCCA registered a PBM binding z-score of 5.51.

For CGAACTAGGTCAACGGACAGTGAAAGGCGACGTA, the PBM binding z-score is 1.12.

ACTAGCAGGTCAAGGGTCACTCAAGATTAGTCCG displayed a PBM binding z-score of 5.4.

In turn, CAAACTAGGTCACAGAGGTCAAAGTTCGTGCGTA gave a PBM binding z-score of 8.36.

CGTCCAAGGTCATAGGAGGTCATTGAAGACAGAT yielded a PBM binding z-score of 7.27.

CATACTAGGTCAAAGGTCAAAGTCGAGCCAACCA: the PBM binding z-score worked out at 6.61.

In turn, CGAACTAGGTCACAAGGACAGTGAAGAGGTTGGA had a PBM binding z-score of 1.83.

With TAGCCTAGGTCATTCAGGGGCTAGTATAGAAAGC, the PBM binding z-score was 2.8.

Sequence TCGAGTAGGTTACGGGGGCAATCAGGGATGAAGA returned a PBM binding z-score of 3.22.

Consider GATACACGGTCAAGGCCAGAGTACGCGTATTGAT, for which the PBM binding z-score is -0.0304.

In the case of CAAACTAGGTCACCGGAAGGTCATAGTCCGCATG, the PBM binding z-score was determined as 5.66.

Consider CCTACTGGGCCAAAGGTCAGTGATTCCAATGCTC, for which the PBM binding z-score was found to be 2.88.

As to CGAACTAGGTCACCAGGACATTGAAGAGGTTGGA, the PBM binding z-score came to 2.31.

With CCGTGTAGGTTACGAGGGGGCATTCAGTGCGAAT, the PBM binding z-score stood at 5.7.

As to CGTCCAAGGTCAAAGGTCAGTAAAGAGATGACGG, the PBM binding z-score was 6.53.

The sequence CCGACTGGGCCATTCAGAGGTCATTGATCATATG came in with a PBM binding z-score of 3.7.

Take CAAACTAGGTCAAAGGTCAACGTCGAGCCAACCA: the PBM binding z-score stood at 6.69.

Take CGAACTAGGACATCCAGGACAGTGAATACATTGA: the PBM binding z-score was -0.0982.

On to ATGTGTAGGTTACATCCGGGTCATTCAGGCTATG, for which the PBM binding z-score was 4.22.

As to TCGAGTAGGTTACGGGGGCATTCACGGATGAAGA, the PBM binding z-score came out at 3.95.

For TCGAGTAGGTTATGGGGGCATTCAGGGATGAAGA, the PBM binding z-score was determined as 3.34.

In turn, CCTACTGGGCCAATGTCATTGATCAGTCAAAGCA gave a PBM binding z-score of -0.366.

In turn, CGAACTACGTCAAAGGACAGTGAAAGGCGACGTA came in with a PBM binding z-score of -0.443.

In turn, CGGCCAAGGTCAAAGGTCAGTGAAGAGATGACGG showed a PBM binding z-score of 6.67.

For CTATGTAGGTTTAGGGGGTCATTCAGTTTGAAAG, the PBM binding z-score came to 6.29.

Take CGTCCAAGGTCCATGCTAGGTCAGTGAAAGCATT: the PBM binding z-score worked out at 0.731.

Sequence AGTCGGAGGACAAAGGTCAGAGCTACGCCAGTGA displayed a PBM binding z-score of 3.28.

On to CCTTACGGGTCACTCAAGGTTATAGCATCGGAGT, for which the PBM binding z-score came out at 5.32.

In turn, CCTACTGGGCCAAAGGACATTGATTCCAATGCTC showed a PBM binding z-score of -0.439.

In turn, CCTACTGGGCCACTCAGAGGTCATTGATCATATG had a PBM binding z-score of 4.06.

Turning to CCTAGTTGGTCAGGAGGTCACATACCGGATATGA, the PBM binding z-score is 3.57.

Turning to CGAACTAGGTCACCGGGACAGTGAAGAGGTTGGA, the PBM binding z-score came out at 2.52.

ATATGTAGCTTAGGGTCATTCAGAAAGTAGGGAA showed a PBM binding z-score of 4.27.
